In ChEMBL document CHEMBL3988442, “University of Dundee, Small-Polar-MMV Screening Library” (2021):
About 950 (1.4%) of roughly 69,000 compounds showed an effect of 50% or more. The sample as a whole holds a higher share of strong results than the screen did.

These molecules were tested on Mycobacterium tuberculosis (assay: Cornell M. t heat shock assay; further: in the data most compounds retested in dose-response had high values).
Assay type: functional, organism-based
Parameters: dose or concentration left out as unconfirmed

| Structure (SMILES) | Percent Effect [%] |
| --- | --- |
| O=C(O)C(F)(F)F.c1ccc(N2CCCC3(CCN(Cc4ccsc4)C3)C2)nc1 (centres undefined) | -1.694 |
| O=CO.c1cc2nccc(CC3CCCN(Cc4c[nH]cn4)CC3)c2cn1 (centres undefined) | -8.502 |
| CN(C)c1ccccc1CN1CCC(N2CCCC2=O)CC1 | -7.548 |
| COCCN(Cc1sccc1C)Cc1nccn1CCOC | -20.4 |
| Cc1ccc2nc(CN(C)Cc3n[nH]c4c3CCCCC4)[nH]c2c1C | 106.9 |
| CCN1CC[C@@H]2OC[C@H](C(=O)NCc3cccs3)C[C@@H]2C1 | 64.41 |
| COc1ccc(CC(=O)NCC(O)c2sccc2C)cc1OC (centres undefined) | 0.2606 |
| O=C(O)CC(O)(CC(=O)O)C(=O)O.O[C@@]1(c2ccccn2)CC[C@H]2CN(Cc3ccccn3)C[C@H]21 | 3.038 |
| CNc1cc(C2CN(Cc3csc(C)n3)CCO2)nc(C)n1 (centres undefined) | -32.62 |
| CC(CNS(N)(=O)=O)Oc1cccc(Cl)c1 (centres undefined) | -31.66 |
| CCn1nc(C)c2nc(C(C)C)nc(NCCc3ccc(O)cc3)c21 | -11.29 |
| CC(C)NC(=O)c1cc2c(s1)CCN2C(=O)CN(C)C | -7.193 |
| Cc1ccc(CN2CCC3(CC2)CN(c2ccccc2)C(=O)CO3)o1.O=C(O)C(F)(F)F | -15.41 |
| Cc1ncccc1NC(=O)[C@H]1C[C@@H]2CCN(Cc3nccs3)C[C@@H]2O1.O=C(O)C(F)(F)F.O=C(O)C(F)(F)F | -3.608 |
| CCCC(=O)N(CCCN1CCOCC1)c1nc2c(Cl)cccc2s1.Cl | 25.9 |
| Cc1ccc(CN(CCN(C)C)Cc2ncc[nH]2)s1 | -11.95 |
| CNC(C)Cc1ccccc1Sc1ccc(O)cc1.Cl (centres undefined) | 5.856 |
| Cc1nc(Cc2ccc(F)cc2)cc(C2COCCN2)n1.Cl (centres undefined) | 12.05 |
| O=C(O)C(F)(F)F.O=C1[C@H]2CN(CC3CC3)C[C@H]2CN1c1ccsc1 | 20.81 |
| Cl.O=C(N[C@@H]1CN[C@H]2CCCO[C@H]21)c1cnccn1 | -42.37 |

| Structure (SMILES) | Percent Effect [%] |
| --- | --- |
| O=C1CN(C(=O)c2ccc(F)cc2)CC(O)CN1Cc1cccs1 (centres undefined) | 62.26 |
| CCn1ccc(C(=O)N2CCCC2c2nnc(-c3scnc3C)o2)n1 (centres undefined) | -2.34 |
| COCC(C)N1CCc2onc(-c3ccc(C(F)(F)F)cc3)c2C1 (centres undefined) | 16.68 |
| Cc1ccc(CNCc2nccn2C)c(OC(C)(C)C)c1 | 50.94 |
| Cc1ccc2c(c1)C(NC1CC1)CC21CCNCC1.Cl (centres undefined) | -15.52 |
| O=C(O)C(F)(F)F.O=C1CCCN1Cc1nnc2n1CCN(Cc1ccco1)CC2 | 8.62 |
| CCCNC(=O)Cn1c(-n2nc(C)cc2C)nc(CCC)cc1=O | 96.63 |
| Cc1nc(N)ncc1C(=O)N1CCCC(CCc2ccc(F)cc2)C1 (centres undefined) | -19.18 |
| COCCN1CCOCC2(CCCN(Cc3cccc(F)c3)C2)C1.O=C(O)C(F)(F)F.O=C(O)C(F)(F)F (centres undefined) | -14.36 |
| CS(=O)(=O)N1CCCC1c1cccc(Cc2ccccc2F)n1 (centres undefined) | -7.758 |
| COC(=O)CCc1c(C)nc2cc(O)nn2c1C | -4.051 |
| COC[C@H]1CC[C@@H]2[C@@H](CCN2Cc2ccco2)O1.O=C(O)C(F)(F)F | -6.92 |
| CCCc1noc(CS(=O)(=O)CC(=O)NC(C)CCC)n1 (centres undefined) | 60.91 |
| CN1CC(=O)N(c2cnn(C)c2)CC12CCN(Cc1cccnc1)C2.O=C(O)C(F)(F)F.O=C(O)C(F)(F)F.O=C(O)C(F)(F)F (centres undefined) | -54.01 |
| Cc1ccc(C(=O)N2C[C@@H]3CC[C@H](C2)N(Cc2ccccc2)C3)cn1 | -13.46 |
| Cc1ccc2nc(C3CCCN3Cc3nnc(C)s3)[nH]c2c1 (centres undefined) | -8.638 |
| CS(=O)(=O)CCn1ccc(NC(=O)Cc2ccccc2Cl)n1 | -16.05 |
| COc1cccc(CN2C[C@@H]3COC[C@]3(COCc3ccccn3)C2)c1.O=C(O)C(F)(F)F.O=C(O)C(F)(F)F | -27.12 |
| O=C(O)C(F)(F)F.O=C(O)C(F)(F)F.O=C(O)C(F)(F)F.c1cc(CN2C[C@@H]3OCCN(CC4CCCO4)[C@@H]3C2)ccn1 (some centres undefined) | -18.75 |
| CCCNC(c1cccnc1)c1ccc(F)c(C)c1.Cl.Cl (centres undefined) | -18.54 |

| Structure (SMILES) | Percent Effect [%] |
| --- | --- |
| CCCc1cc(=O)[nH]c(SCc2ccccn2)n1 | 69.86 |
| Fc1cccc(CN2CCC(c3n[nH]c4ncccc34)CC2)c1F | -15.12 |
| Cc1nc(NCc2cccnc2)c2c(n1)c(C)nn2C | 15.35 |
| CCN(Cc1csc(C)n1)c1cccc(CO)c1 | -22.94 |
| Cc1cnc(NC(=O)c2cccc(CN(C)Cc3ccno3)c2)s1 | 6.699 |
| COc1ccc(CN(C(=O)C2CCCS2)c2ccncc2)cc1 (centres undefined) | 99.59 |
| O=C([C@@H]1CCCO1)N1CCOCC2(CCN(Cc3cccnc3)C2)C1 (some centres undefined) | 51.35 |
| COc1cc(C(=O)NS(=O)(=O)c2cccc(C#N)c2)cc(OC)c1Br | -8.929 |
| CCC(=O)Nc1ccc2c(c1)C1(CCOCC1)CN2CCF.O=C(O)C(F)(F)F | 28.61 |
| CN(C)CCN1CCCC12CCN(C(=O)c1ccco1)CC2.O=C(O)C(F)(F)F.O=C(O)C(F)(F)F | -2.887 |
| CC(O)c1cccc(Nc2nc(NCCO)c3ccccc3n2)c1 (centres undefined) | 10.04 |
| O=S(=O)(CCc1ccccc1)Cc1nc(C2CC2)no1 | 59.77 |
| CC(C)C(=O)N1CCC[C@]2(C(=O)N(C)C)CN(c3ccccn3)C[C@@H]2C1.O=C(O)C(F)(F)F | -34.76 |
| Cc1sc2nc(CCN)nc(N3CCS(=O)(=O)CC3)c2c1C | 12.97 |
| CN(CC1CCCO1)c1nc(-c2cccnc2)nc2c1CCNCC2 (centres undefined) | -30.46 |
| CNC(=O)[C@H]1C[C@@H]2CN(Cc3ccc(C)cc3)C[C@H]1O2.O=C(O)C(F)(F)F | 33.5 |
| O=C(O)C(F)(F)F.O=C(c1cscn1)N1CCC2(CCN(Cc3cccs3)CC2)C1 | 3.711 |
| CCO[C@@H]1CC[C@H]2[C@H]1OCCN2Cc1ccoc1.O=C(O)C(F)(F)F | 1.857 |
| O=C(C1CCCCO1)N1CCc2ncnc(NCc3ccon3)c2CC1 (centres undefined) | 17.45 |
